Assay outcomes from PubChem.
Hits are enriched below; roughly 3.1% of the tested compounds scored in any of these assays.
E coli Lon inh: inhibitors of E. coli Lon protease, primary screen, biochemical, fluorescence polarization; P0A9M0; purified E. coli Lon protease; inhibition, % at 7.94 µM; 360,000 compounds, 0.42% hits; AID 602123, 2011; in the data active means inhibition above about 13%, passing the limit was not always enough
pPAFAH inh: pPAFAH enzyme inhibitors, primary screen, biochemical, fluorescence polarization, human; 330,000 compounds, 1.5% hits; recombinant pPAFAH, FP-rhodamine probe fluorescence polarization; inhibition, % at 3.39 µM; AID 463082, 2010; Platelet-activating factor acetylhydrolase (Homo sapiens), Q13093;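 active means inhibition above the mean inhibition across the screen plus 3 SD, cut at about 25% in these data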;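 further: inhibitors block binding of the rhodamine activity-based probe so polarization drops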
PAFAH1B3 FP inh: PAFAH1B3 enzyme inhibitors, primary screen, biochemical, fluorescence polarization, human; Platelet-activating factor acetylhydrolase IB subunit alpha1 (Homo sapiens), Q15102; recombinant PAFAH1B3, FP-rhodamine probe; inhibition, % at 3.39 µM; 340,000 compounds, 0.28% hits;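 active means inhibition above the screen-wide average of all tested compounds plus 3 SD, cut at about 25% in these data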
PAFAH2 FP inh: PAFAH2 enzyme inhibitors, primary screen, biochemical, fluorescence polarization, human | recombinant PAFAH2, FP-rhodamine activity probe | AID 492956, 2010 | inhibition, % at 3.39 µM | Platelet-activating factor acetylhydrolase 2, cytoplasmic (Homo sapiens), Q99487 | 340,000 compounds, 0.99% hits;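 active means inhibition above the mean over all tested compounds plus 3 SD, cut at about 30% in these data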;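 further: inhibitors block probe labeling of enzyme so polarization drops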
Rin1-Abl PPI inh: inhibitors of Rin1-Abl protein binding, primary screen, biochemical, TR-FRET; Tyrosine-protein kinase ABL1 (Homo sapiens) + Ras and Rab interactor 1 (Homo sapiens), …; inhibition, % at 7.35 µM; 360,000 compounds, 0.4% hits; AID 588664, 2011; in the data active means inhibition above about 5%, passing the limit was not always enough
Target sequence (P00519 whole entry, looked up): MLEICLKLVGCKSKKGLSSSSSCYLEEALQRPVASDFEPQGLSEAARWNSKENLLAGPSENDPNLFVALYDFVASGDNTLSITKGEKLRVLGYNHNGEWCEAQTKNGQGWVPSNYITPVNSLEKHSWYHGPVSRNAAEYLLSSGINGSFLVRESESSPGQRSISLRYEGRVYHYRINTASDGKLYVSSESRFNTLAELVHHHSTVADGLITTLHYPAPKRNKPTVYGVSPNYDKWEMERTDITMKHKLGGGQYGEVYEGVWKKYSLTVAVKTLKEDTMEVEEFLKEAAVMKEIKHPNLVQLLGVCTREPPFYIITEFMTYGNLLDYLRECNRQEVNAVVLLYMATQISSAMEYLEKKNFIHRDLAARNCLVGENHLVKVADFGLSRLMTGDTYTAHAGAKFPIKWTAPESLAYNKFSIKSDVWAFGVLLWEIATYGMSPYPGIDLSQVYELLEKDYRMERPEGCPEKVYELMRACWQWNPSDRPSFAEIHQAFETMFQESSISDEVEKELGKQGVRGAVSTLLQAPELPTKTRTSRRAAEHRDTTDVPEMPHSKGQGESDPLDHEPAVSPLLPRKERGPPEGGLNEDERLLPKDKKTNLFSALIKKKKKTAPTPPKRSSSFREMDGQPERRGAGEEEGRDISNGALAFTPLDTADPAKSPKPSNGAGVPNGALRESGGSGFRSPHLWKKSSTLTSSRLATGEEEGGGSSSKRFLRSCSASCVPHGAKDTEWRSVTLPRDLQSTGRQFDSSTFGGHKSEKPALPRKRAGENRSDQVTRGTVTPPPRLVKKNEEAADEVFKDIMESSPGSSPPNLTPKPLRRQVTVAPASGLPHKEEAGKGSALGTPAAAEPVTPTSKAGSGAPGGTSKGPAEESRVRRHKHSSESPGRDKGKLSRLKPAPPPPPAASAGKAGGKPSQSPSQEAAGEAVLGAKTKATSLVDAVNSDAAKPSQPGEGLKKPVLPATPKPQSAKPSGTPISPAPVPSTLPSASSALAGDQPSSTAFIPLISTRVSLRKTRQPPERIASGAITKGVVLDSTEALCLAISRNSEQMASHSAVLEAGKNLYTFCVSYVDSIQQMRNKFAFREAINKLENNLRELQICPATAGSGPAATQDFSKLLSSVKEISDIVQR
Target sequence (Q13671 whole entry, looked up): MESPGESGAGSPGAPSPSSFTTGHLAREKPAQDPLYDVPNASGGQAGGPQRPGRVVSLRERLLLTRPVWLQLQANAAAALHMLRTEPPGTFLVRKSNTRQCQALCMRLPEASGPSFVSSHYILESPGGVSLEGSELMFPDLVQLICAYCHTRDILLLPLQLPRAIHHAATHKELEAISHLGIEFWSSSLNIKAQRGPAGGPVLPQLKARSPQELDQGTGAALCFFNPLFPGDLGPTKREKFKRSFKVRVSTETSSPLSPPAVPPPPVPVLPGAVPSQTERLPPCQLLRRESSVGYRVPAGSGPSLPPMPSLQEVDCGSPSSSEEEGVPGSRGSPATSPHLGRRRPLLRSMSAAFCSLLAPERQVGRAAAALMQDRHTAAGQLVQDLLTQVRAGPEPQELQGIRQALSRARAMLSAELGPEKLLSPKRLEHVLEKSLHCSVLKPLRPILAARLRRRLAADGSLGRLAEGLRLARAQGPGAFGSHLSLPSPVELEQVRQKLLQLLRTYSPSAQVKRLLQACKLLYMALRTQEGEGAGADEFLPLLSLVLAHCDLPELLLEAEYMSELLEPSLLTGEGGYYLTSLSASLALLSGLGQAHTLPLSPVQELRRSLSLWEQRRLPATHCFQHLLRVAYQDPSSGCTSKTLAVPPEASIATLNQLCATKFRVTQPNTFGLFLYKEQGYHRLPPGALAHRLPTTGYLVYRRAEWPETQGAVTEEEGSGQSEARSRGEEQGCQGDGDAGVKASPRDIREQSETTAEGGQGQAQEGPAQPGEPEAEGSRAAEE
PAFAH1B2 inh: PAFAH1B2 enzyme inhibitors, primary screen, biochemical, fluorescence polarization, human. inhibition, % at 3.39 µM. recombinant PAFAH1B2, FP-rhodamine activity probe. 340,000 compounds, 1.2% hits. Platelet-activating factor acetylhydrolase IB subunit alpha2 (Homo sapiens), P68402. AID 492953, 2010;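 active means inhibition above the mean of all tested compounds plus 3 SD, cut at about 24% in these data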
pPAFAH FP conf: pPAFAH (PLA2G7) enzyme inhibitors, confirmation, biochemical, fluorescence polarization, human | shares compounds with pPAFAH inh | recombinant pPAFAH, FP-Rh probe fluorescence polarization | inhibition, % at 3.39 µM | 2,300 compounds, 72% hits;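 active means mean inhibition of the triplicate above the hit cutoff set for the earlier primary screen, cut at about 25% in these data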
Numbers stand for hits; . = inactive; / = no result given.

SMILES	E coli Lon inh	pPAFAH inh	PAFAH1B3 FP inh	PAFAH2 FP inh	Rin1-Abl PPI inh	PAFAH1B2 inh	pPAFAH FP conf
CCCCOC(=O)N1CCOCCOCCN(C(=O)OCCCC)CCOCCOCC1	.	35	.	.	.	.	26
Cc1cccc(N2CCN(Cc3oc(CO)cc(=O)c3O)CC2)c1C	.	.	.	.	.	.	/
COc1cccc(NC(=O)c2cccc(N3C(=O)C4CCC(C)CC4C3=O)c2)c1 (stereo unspecified)	.	.	.	.	.	.	/
CCCCOC(=O)c1ccc(OC(=O)N2CCOCC2)cc1	.	94	.	36	.	.	97
CCCCSc1nnc2[nH]c(=O)cc(N)n12	.	.	.	.	.	.	/
COc1ccccc1NCC(O)COc1ccc(C(C)(C)C)cc1 (stereo unspecified)	.	.	.	.	.	.	/
Cc1ccc(S(=O)(=O)/N=C2/NC(=O)/C(=C/c3cc([N+](=O)[O-])ccc3O)S2)cc1	.	41	44	48	.	61	63
COc1ccccc1C(=O)N1CCN(C(=O)[C@H]2O[C@@H](n3ccc(N)nc3=O)[C@H](O)[C@@H]2O)CC1	.	/	/	/	.	/	/
CCOc1cc(CNCCO)cc(Br)c1OCc1ccc(Cl)cc1Cl	.	42	.	.	.	.	30
COc1ccc(CN(CC(O)COCc2ccccc2)S(=O)(=O)c2ccccc2Br)cc1 (stereo unspecified)	.	.	.	.	.	.	/
CCOc1cc(/C=N/n2cnnc2)ccc1OCC(=O)Nc1ccccc1OC	.	.	.	.	.	.	/
Cc1ccc(NC(=O)CSCC(=O)N(C)CC(=O)Nc2cccc3ccccc23)cc1	.	.	.	.	.	.	/
CC(CCC(C)C(C)(C)C)[C@@H]1CC[C@H]2C3C[C@H](OS(O)(=S)=S)[C@H]4C[C@H](OS(O)(=S)=S)[C@@H](OS(O)(=S)=S)C[C@]4(C)[C@H]3CC[C@]12C (stereo partly specified) (tested in a mixture with another compound)	36	36	.	.	.	.	.
O=C(CNc1cccc2ccccc12)N/N=C/C=C/c1ccco1	.	.	.	.	.	.	/
O=S(=O)(NC(CO)Cc1ccccc1)c1cc(Cl)ccc1F (stereo unspecified)	.	/	.	.	.	.	/
COc1ccc(-c2c(-c3ccc4c(c3)OCO4)c3ccccc3n2C)cc1	.	/	.	.	.	.	/
O=C(NCCc1ccccc1)c1nc(CS(=O)(=O)c2ccc(Cl)cc2)no1	.	.	.	.	.	.	/
Cc1cc(C)c(C#N)c(SCCS(=O)(=O)c2ccc(C(C)(C)C)cc2)n1	.	.	.	.	.	.	/
CCn1c(SCC(=O)Nc2ccc3c(c2)c2ccccc2n3CC)nnc1-c1ccco1	.	56.3	.	.	.	.	41.6
O=C(NCCSc1ccccc1)c1ccccc1F	.	.	.	.	.	.	/
Cc1cc(C)c(C(=O)OCC(=O)NCc2cccs2)c(C)c1	.	.	.	.	.	.	/
N#Cc1c(SCC(=O)Nc2nncs2)sc2c(O)cc(=O)[nH]c12	.	49	36	37	.	.	.
Cc1ccc(S(=O)(=O)Oc2ccccc2-c2ccccc2)cc1	.	/	.	.	.	.	/
O=C(NCCc1ccc2c(c1)OCCO2)c1cccc(S(=O)(=O)N2CCCC2)c1	.	36	.	.	.	.	.
Cc1ccc(NS(=O)(=O)c2cccc(C(=O)NCC3(N(C)C)CCCCC3)c2)cc1	.	60	.	.	.	.	53
SMILES	E coli Lon inh	pPAFAH inh	PAFAH1B3 FP inh	PAFAH2 FP inh	Rin1-Abl PPI inh	PAFAH1B2 inh	pPAFAH FP conf
CC(C)=CCc1cc2c(=O)c3c(O)c4c(cc3oc2c(O)c1O)OC(C)C4(C)C (stereo unspecified)	/	67.2	/	/	/	/	85.7
CSc1ncccc1C(=O)OCC(=O)NC1CCC(C)CC1 (stereo unspecified)	.	51.9	.	36.4	.	.	.
COc1cccc(C(=O)O/N=C(\N)c2ccccn2)c1	.	.	.	.	.	.	/
COC(=O)C1=C(C)N(CCCC(=O)O)C(=O)NC1c1ccc([N+](=O)[O-])cc1 (stereo unspecified)	.	.	.	.	.	.	/
O=C(NCC(O)c1ccc([N+](=O)[O-])cc1)C1=COCCO1 (stereo unspecified)	.	.	.	.	.	.	/
Cc1ccc(C(=O)OCC(=O)c2c[nH]c3ccccc23)cc1	.	.	.	.	.	.	/
O=C1CC(=O)N(Cc2ccco2)C(=O)N1	.	37	.	.	.	.	.
CC(NC(=O)C12CC3CC(CC(O)(C3)C1)C2)c1ccccc1 (stereo unspecified)	.	.	.	.	.	.	/
O=C1NN(c2ccccc2)C(=O)/C1=C\c1cccc(OC(=O)c2cccs2)c1	.	.	.	.	.	.	/
COc1cc2nc(CN3CCOCC3)n(CC(=O)N3CCCCCC3)c(=O)c2cc1OC	.	56	.	.	.	.	.
O=C(COC(=O)Cc1ccc(Cl)cc1Cl)Nc1ccc(OC(F)F)cc1	.	.	.	.	.	.	/
O=C(COC(=O)c1ccccc1)Nc1ncc([N+](=O)[O-])s1	.	56	26	57	.	.	38
CCN(CC(=O)Nc1cccc(S(=O)(=O)N(C)c2ccccc2)c1)Cc1cccs1	.	.	.	.	.	.	/
C/C(=N\NC(=O)c1cc2ccccc2cc1O)c1ccccn1	.	47.6	.	.	.	.	.
O=C(O)CCc1ccc(-c2ccc(Cl)cc2)n1Cc1ccco1	.	34.9	.	.	.	.	.
CCN(CC)C(=O)[C@H]1C[C@H](CC(=O)NC/C=C(\C)CCC=C(C)C)C(=O)N2CCc3c([nH]c4cc(CCC(=O)N(C)C)ccc34)[C@]12C	.	63	.	.	.	.	50
COc1ccc(N2CCC(CNC(=O)Nc3ccc(Cl)cc3)C2)cc1 (stereo unspecified)	.	35.5	.	.	.	.	.
CC(=O)CN1Cc2ccccc2/C1=N\C(=O)Nc1ccccc1	.	71	.	.	.	.	.
CCn1c2ccccc2c2cc(NC(=O)CN(C)CC(=O)Nc3ccc(N4CCOCC4)cc3)ccc21	.	38.2	.	.	.	.	38.9
COc1ccc(C(=O)NCCc2ccc(C(F)(F)F)cc2)cc1S(=O)(=O)N1CCOCC1	.	.	.	.	.	.	/
CCOC(=O)C1=C(COC(=O)c2ccc(OC)c(S(=O)(=O)N3CCOCC3)c2)NC(=O)NC1C (stereo unspecified)	.	/	.	.	.	.	/
COc1ccccc1NC(=O)CSc1nc(O)cc(=O)n1-c1ccccc1OC	.	43	.	.	.	.	.
COc1ccc(S(=O)(=O)Nc2c(C(=O)O)[nH]c3ccccc23)c(OC)c1	.	51.0	.	.	.	.	.
COc1cc(/C=C2/C(=O)NN(c3ccc(Cl)c(Cl)c3)C2=O)cc([N+](=O)[O-])c1O	.	52.4	.	36.1	.	31.3	32.8
C[C@@H]1CN([C@@H](C)CO)C(=O)c2cc(NC(=O)C3CCCCC3)ccc2O[C@@H](C)CCCCO[C@H]1CN(C)S(=O)(=O)c1ccc(Cl)cc1	.	/	/	/	.	/	/
